# An excerpt weighted towards active compounds, which were near 2.3% of everything screened.
# Abeta rescue = compounds reversing amyloid beta toxicity in yeast | Potency, µM (titrated, usually from 46.1 µM), actives largely listed as activators | AID 1347071 | yeast expressing A-beta42, growth rescue, OD600, 48 h; response scale: 0% DMSO, 100% iron-clioquinol control | actives 0.063% (n = 410,000); also: nearly all actives have a fitted effect of over 55% in size
#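 Yeast A-beta toxicity model in growth medium with pinned compounds, 48 h at 30 C; growth read as absorbance at 600 nm. Normalized to FeCl3/clioquinol equimolar mix (positive) and DMSO (negative).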
# FUS yeast rescue = suppressors of FUS proteinopathy in yeast; Potency, µM (titrated, usually from 76.6 µM), usual class: activators; actives 0.24% (n = 390,000); S. cerevisiae FUS-expressing, growth rescue, OD600, 24 h;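 also: plate controls were DMSO vehicle for no effect and reference control for full effect; nearly all actives have a fitted effect of over 55% in size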
#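 Restored growth of FUS-toxic S. cerevisiae, read as 600 nm absorbance after 24 h at 30C in galactose medium (starting OD 0.005). Controls CP55940 and DMSO.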
# BCR signal inh = chronic active BCR signaling inhibition; ABC-DLBCL IkBa-CBG/CBR reporter, luminescence ratio, 4 h; Potency, µM (titrated, usually from 46.1 µM), without a hit: at the highest dose activity change, negative = inhibition, most hits filed as inhibitors; actives 0.05% (n = 340,000); AID 493014; active = well fitted inhibition curve with a large enough effect in the signal ratio, with a control signal flat, not every such curve was filed as active; inconclusive = small, poorly fitted or top-dose-only effect, or effect the other way, or a change in a side signal; the % refers to the signal ratio;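 also: plate controls were basal doxycycline-induced cells for no effect and cells given 10 µM MG132 for full effect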
#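 Cell line TMD8 (human ABC DLBCL), stably expressing tet-inducible CBG68-IkBa fusion and CBR; IMDM/0.5% FBS; cpd up to 46 uM; dox induction, 4 h, 37C/5% CO2; dual luminescence; green/red ratio; MG132 control.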
# aSyn yeast inh = rescues yeast growth from alpha-synuclein toxicity | Yeast expressing alpha-synuclein, growth rescue, BacTiter-Glo, 24 h | Potency, µM (series often up to 46.1 µM), for inactives: at the top dose growth rescue (activation), actives largely listed as activators | actives 0.14% (n = 370,000); also: % of control where 0% means no effect; nearly all actives have a fitted effect of over 65% in size
#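 Rescue of yeast growth: cells expressing toxic alpha-synuclein, induced in galactose at OD600 0.02, incubated with compound 24 h at 30 C. ATP luminescence quantified growth; inhibitors of toxicity appear as activators.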
# uPA generation = blocks generation of uPA at the cell surface; Potency, µM (series often up to 38.3 µM), inactives show top-dose activity change, negative = inhibition, actives largely listed as inhibitors; AID 540303; cell surface uPA generation assay, qHTS; actives 0.31% (n = 330,000); active = well fitted inhibition curve with a large enough effect; inconclusive = small, poorly fitted or top-dose-only effect; inactive = no such curve, though single readings can be large or run the other way; tested in mouse RAW 264.7 cells; also: % is scaled to controls: 0 for no effect and ±100 for the full control effect; nearly all actives have a fitted effect of over 55% in size
# TDP43 rescue = inhibitors of TDP-43 toxicity in yeast | TDP-43 expressing yeast growth rescue, BacTiter-Glo, 24 h | Potency, µM (series often up to 46.1 µM), inactives show at the top dose growth rescue (activation), most hits filed as activators | actives 1.8% (n = 410,000); also: % of control where 0% means no effect; nearly all actives have a fitted effect of over 50% in size
#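 Yeast expressing TDP-43 (pregrown in raffinose, seeded at OD600=0.02 in galactose medium) exposed to compounds 24 hr at 30 deg C. Growth read by BacTiter-Glo luminescence; rescue of toxicity appears as increased signal.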
# * hit, by the source's call; i = inactive; ? = inconclusive; . = no result shown; ! = a repeat was not active; [ ] = remark or other dose. Unless noted, calls follow the shape of the dose curve; as a rule, active = well fitted curve in the direction sought with a large enough effect; inconclusive = small, poorly fitted or top-dose-only effect, or another doubt; inactive = no such curve, though single readings can be large; an effect the other way counts as inactive or inconclusive. Potency is read from the fitted curve at half-maximal effect.
SMILES,Abeta rescue,FUS yeast rescue,BCR signal inh,aSyn yeast inh,uPA generation,TDP43 rescue
O=C1c2cccnc2-c2ncccc21,i,i,-8.1%,-11.9%,-1.3%,2.2%
CCSc1nnc2n1C(C)(C)Cc1ccccc1-2,i,i,-14.3%,?,-24.2%,?
O=C(N/N=C/c1ccc([N+](=O)[O-])o1)C(O)c1ccccc1 (stereo unspecified),i,i,-6.8%,0.6%,?,24.5%
CC(C)c1cnc2c(c1SCC(=O)Nc1ccc(OC(F)(F)F)cc1)c(=O)n(C)c(=O)n2C,i,i,.,.,.,17.9%
O=C1COc2ccc(C(=O)COC(=O)Cc3ccccc3F)cc2N1,i,i,?,-0.5%,.,1.8%
Cc1cccc(CC(=O)NC2CCCCCC2)c1,i,i,2.7%,3.6%,21.7%,16.8%
Cc1nnc(NC(=O)c2nc(SCc3ccccc3F)ncc2Cl)s1,i,?,.,.,.,15.8µM*
COc1ccc(CCNC(=O)c2ccc3c(c2)N(Cc2ccccc2F)C(=O)c2ccccc2S3(=O)=O)cc1OC,i,20µM*,.,.,.,-19.0%
Brc1ccc(-c2ccc(/C=N/Nc3nc4ccccc4[nH]3)o2)cc1,i,i,?,-27.3%,10µM*,-64.8%
CCC(=O)Nc1c(C(=O)Nc2ccc3c(c2)OCCO3)oc2ccccc12,i,i,?,5.8%,1.9%,11.2µM*
Cc1cc(C)cc(-n2c(C)nc3cc(C(=O)O)ccc32)c1,i,i,7.1%,-1.1%,1.1%,12.6µM*!
CCCCCCCNc1cccc(C)c1,i,i,-17.3%,6.4%,4.9%,8.2%
Cc1ccc(NC(=O)C2(NC(=O)c3cccc(N4C(=O)CSC4c4ccccc4)c3)CCCCC2)cc1 (stereo unspecified),i,28.2µM*,?,0.6%,-5.1%,-5.9%
Nc1cccnc1Sc1cccc(Cl)c1,i,i,-1.5%,14.0%,-2.1%,17.8µM*
COc1cccc(N2CCN(C(=O)c3cc4cc(Cl)ccc4[nH]3)CC2)c1,i,i,-7.8%,?,-4.9%,12.6µM*
O=C(c1ccccc1)N(C(=O)c1ccccc1)c1ccccc1,i,i,.,-10.0%,.,4.47µM*
Cc1c(C(=O)N(C)c2ccccc2)sc2nc(-c3ccc(F)cc3)cn12,i,i,.,.,.,35.5µM*
O=C(c1ccc(CS(=O)c2ccccc2Cl)o1)N1CCN(c2ccccc2F)CC1 (stereo unspecified),i,i,.,.,.,12.6µM*
COc1ccccc1N1CCN(C(=O)c2cccs2)CC1,i,i,-1.6%,2.4%,-16.6%,20.8%
CCCc1nc(SC)ncc1C(=O)N1CCN(c2ccc(Cl)cc2)CC1,i,i,.,.,.,35.5µM*
CN(C)CCN(C(=O)c1ccc2c(c1)OCCO2)c1nc2c(Cl)cccc2s1,i,i,7.8%,6.0%,5.4%,-14.1%
CCC(=O)N1CCN(c2ccc(NC(=O)COc3ccc(CC)cc3)cc2)CC1,i,i,?,-2.5%,-17.8%,24.5%
FC(F)(F)c1cc(CCN2C(=S)NC[C@@H]2Cc2ccccc2)cc(C(F)(F)F)c1,?,?,?,-22.4%,1.7%,22.4µM*
Cc1nc(NC(=O)/C=C/c2ccccc2)n[nH]1,i,i,?,?,-9.4%,22.4µM*
CCOc1cc(/C=C/c2ccc3cccc([N+](=O)[O-])c3n2)ccc1OCC(=O)N(C)C,i,i,?,0.6%,-9.7%,-9.9%
SMILES,Abeta rescue,FUS yeast rescue,BCR signal inh,aSyn yeast inh,uPA generation,TDP43 rescue
O=C(C1CCCN(c2ncnc3c2nc2n3CCCCC2)C1)N1CCN(c2ccccc2F)CC1 (stereo unspecified),i,i,?,-8.5%,0.8%,11.2µM*
Cc1nc2cc(Cl)ccc2n1-c1ccccc1,i,i,.,-1.7%,1.3%,12.6µM*
O=C(Nc1cc(C(F)(F)F)ccc1-n1cncn1)c1ccc(-c2ccccc2)cc1,i,i,-2.7%,-4.9%,10.8%,14.1µM*
O=c1[nH]nc(CNc2ccc(O)cc2)c2ccccc12,i,i,?,?,-12.9%,-0.8%
CCc1nnc(NC(=O)c2ccc3ccccc3n2)s1,i,i,?,6.1%,?,31.6µM*
O=C1CC2(CCN(S(=O)(=O)c3ccccc3)CC2)Oc2ccccc21,i,i,-3.5%,15.4%,16.6%,20µM*
CSCCC(NC(=O)COc1ccccc1)C(=O)OCC(=O)c1ccccc1 (stereo unspecified),i,i,-5.9%,-14.8%,3.2%,-22.2%
O=c1[nH]cnc2c1cnn2Cc1ccccc1Cl,i,i,7.7%,-6.3%,2.0%,3.7%
CCN(c1ccccc1)S(=O)(=O)c1ccc(OC)c(NS(=O)(=O)c2cccs2)c1,i,i,1.5%,-10.1%,-9.4%,9.3%
CCC(=O)N1c2ccccc2CC1C(=O)NCCc1ccc(Cl)cc1 (stereo unspecified),i,i,.,.,.,7.8%
Cc1ccc(/C=C(\NC(=O)c2ccc(C)cc2)c2nc(=S)[nH][nH]2)cc1,i,i,-3.0%,27.8%,-9.5%,20µM*
CCOC(=O)c1cc(-c2ccco2)nn1-c1ccc(C)cc1,i,i,?,15.7%,-2.6%,15.9%[9.22 µM]
Cc1cc2ncn(C(=O)N3CCC(C)CC3)c2cc1C,i,i,-7.4%,2.2%,2.8%,?
Cn1ncc2c(NCc3cccc(Cl)c3)ncnc21,i,i,?,.,.,14.1µM*
Cc1csc(/C(C#N)=N/O)n1,i,i,7.2%,-0.5%,4.1%,-12.8%
COc1cccc(CNC(=O)c2cccc(Br)c2)c1,i,i,-0.6%,-20.1%,-2.7%,22.4µM*
Cc1ccc2c(c1)C(=O)C(=O)N2CCCOc1ccccc1,i,i,?,-1.9%,-10.4%,27.7%
CCCN(CC(=O)Nc1ccccc1Br)CC(=O)Nc1ccc(F)c(F)c1F,i,i,-5.5%,22.8%,-3.0%,?
NC(=O)c1oc2ccccc2c1NC(=O)CCc1ccccc1,i,i,?,1.2%,0.7%,11.2µM*
Cc1ccc(C)c(CS(=O)(=O)c2cn(CC(=O)N3CCC(C)CC3)c3ccccc23)c1,i,.,?,14.2%,-1.5%,-2.9%
CCOC(=O)c1sc2nc3c(cc2c1N)COC(C)(CC)C3 (stereo unspecified),i,i,?,.,-4.3%,11.2µM*
Cc1cccc(N2CCN(C(=O)c3cccs3)CC2)c1C,i,i,?,4.0%,2.7%,5.62µM*
COc1cc2c(cc1OC)C(C)N(C(=O)c1cc(C)on1)CC2 (stereo unspecified),i,i,?,-0.6%,-10.0%,23.5%
